In PubChem BioAssay (NCATS):
Results filed as inconclusive are left out. Active and inactive are the calls of the source. Unless noted, the rule behind the calls is not given here.

Legend:
[1] = qHTS Assay for Identifying Gametocytocidal Compounds (AID 743244; active = well fitted curve in the direction sought with a large enough effect; an effect the other way counts as inactive or inconclusive; note: potency is the fitted concentration of half-maximal effect;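 for max response: % is set by controls: 0 for no effect and ±100 for the full control effect; actives lower the fluorescent signal which means gametocytes are killed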); conditions: P. falciparum 3D7 stage III-V gametocytes, alamarBlue, 72 h; max response: stronger effect = lower value
How it was run: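 Fluorescence at Ex 525/Em 598 nm, recorded 24 h after alamarBlue addition, reports residual metabolic activity of 3D7 gametocytes (stages III–V) following 72 h compound exposure at 37 °C, 5% CO2.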

[2] = qHTS profiling for inhibitors of Plasmodium falciparum (3D7) proliferation (AID 743322);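 note: infected erythrocytes exposed to compound for 72 h before lysis; 100% = DMSO vehicle wells and 0% = 0.29 µM artemisinin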; conditions: P. falciparum 3D7 proliferation; at 28.7 µM (top of the series)
How it was run: (§1)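 Erythrocytes infected with P. falciparum (0.3% parasitemia, 2.5% hematocrit) incubated with compounds 72 h at 37 C, 5% CO2. Lysis with saponin/Triton buffer containing SYBR Green I, overnight at room temperature in the dark; DNA fluorescence (485/535 nm) normalised to 0.29 uM artemisinin and DMSO.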

[3] = qHTS profiling for inhibitors of Plasmodium falciparum (DD2) proliferation (AID 743323); conditions: lower = more inhibition; at 28.7 µM (top of the series)
How it was run: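 P. falciparum Dd2-infected erythrocytes (0.3% parasitemia, 2.5% hematocrit) exposed 72 h at 37 C, 5% CO2. Lysis with SYBR Green, overnight at room temperature, fluorescence 485/535 nm; normalized to 0.29 uM artemisinin and DMSO.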

[4] = qHTS profiling for inhibitors of Plasmodium falciparum (HB3) proliferation (AID 743324; active = well fitted curve in the direction sought with a large enough effect; an effect the other way counts as inactive or inconclusive;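 note: 100% = DMSO vehicle wells and 0% = artemisinin-treated control wells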); conditions: Plasmodium falciparum HB3 blood-stage proliferation; at 28.7 µM (top of the series)
How it was run: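 P. falciparum HB3 grown in erythrocytes (0.3% parasitemia, 2.5% hematocrit final) with compound for 72 h at 37 C, 5% CO2. Parasite DNA detected by SYBR Green after saponin/triton lysis overnight; normalized to 0.29 uM artemisinin and DMSO.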

[5] = qHTS profiling of the MIPE4 collection as inhibitors of Plasmodium falciparum (3D7) proliferation (AID 743344);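 note: scaled between DMSO vehicle wells and 0.29 µM artemisinin as full inhibition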; conditions: P. falciparum 3D7 in erythrocytes, SYBR Green DNA fluorescence, 72 h; at 28.5 µM (top of the series) unless noted
How it was run: as §1

[6] = qHTS profiling of the MIPE4 collection as inhibitors of Plasmodium falciparum (DD2) proliferation (AID 743345); conditions: P. falciparum Dd2 in erythrocytes, SYBR Green DNA, 72 h; at 28.5 µM (top of the series) unless noted
How it was run: as §1

[7] = qHTS profiling of the MIPE4 collection as inhibitors of Plasmodium falciparum (DD2) proliferation (Rep 2) (AID 743346); conditions: P. falciparum Dd2 in erythrocytes, SYBR Green DNA, 72 h; at 28.5 µM (top of the series) unless noted
How it was run: as §1

[8] = qHTS profiling of the MIPE4 collection as inhibitors of Plasmodium falciparum (HB3) proliferation (AID 743347);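 note: plate controls were DMSO vehicle wells for no effect and artemisinin wells for full effect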; conditions: P. falciparum HB3 in erythrocytes, SYBR Green DNA, 72 h; at 28.5 µM (top of the series) unless noted
How it was run: as §1

[9] = High-throughput drug toxicity screening in the BPDCN cell line Gen2.2 (AID 1224824); conditions: Gen2.2 BPDCN cells; at 45.8 µM (top of the series) unless noted;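 note: cells exposed to compounds for 48 h before reading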
How it was run: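 Gen2.2, 500 cells/well, phenol red-free RPMI/10% FBS/Pen-Strep; 48 h cpd, 37 °C/5% CO2; CTG lum, 15 min RT. Norm: DMSO = 100%, bortezomib 9.2 uM final = 0%.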

[10] = High-throughput drug toxicity screening in the BPDCN cell line Cal-1 (AID 1224825); conditions: Cal-1 BPDCN cell viability, qHTS; at 45.8 µM (top of the series) unless noted
How it was run: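 Exponentially growing Cal-1 cells, 500 per well in phenol red-free RPMI with 10% FBS, were exposed to compounds for 48 h at 37 °C, 5% CO2. Viability was read by CellTiter-Glo luminescence and normalised to DMSO (100%) and 9.2 uM bortezomib (0%).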

[11] = qHTS assay for measurement of the activity of small molecule inhibitors on Zika virus induced Caspase-3 activity in human iPSC derived neural progenitor cells (hNPCs) (AID 1224857; active = well fitted curve in the direction sought with a large enough effect; an effect the other way counts as inactive or inconclusive; note: % of control where 0% means no effect; nearly all actives have a fitted effect of over 65% in size)
How it was run: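 Zika virus (2 FFU/cell) infection of human iPSC-derived NPCs, 6 h, following 1 h compound preincubation. Read-out: Caspase-Glo 3/7 luminescence.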

Row | SMILES | Potency [1] | remaining parasite growth % (stronger effect = lower value) [2] [%] | activity, percent of control [3] [%] | remaining proliferation (% of control), lower = more inhibition [4] [%] | parasite growth, % of DMSO control [5] [%] | parasite growth remaining, % of DMSO control (lower = more inhibition) [6] [%] | parasite growth, % of control (lower = inhibition) [7] [%] | growth, % of control [8] [%] | cell viability, % of control (lower = more cytotoxic) [9] [%] | viability (% of control) [10] [%] | Potency [11] | max response [1]
1 | CCN1CCN(CC(=O)Nc2ccc(-c3cccc4c(=O)cc(N5CCOCC5)oc34)c3sc4ccccc4c23)CC1 | 29.6 µM (active) | -0.258 | 0.865 | 0.111 | 5.76 | 6.58 | 16.5 | 7.23 | 1.44 | 2.53 | inactive | 
2 | CC(C)(C)OC(=O)Nc1ccc(-c2cc(C(=O)NCCCCCCC(=O)NO)no2)cc1 | 9.35 µM (active) | -1.38 | -0.213 | 0.579 |  |  | 12.7 | 3.96 | 4.96 | 3.94 | inactive | 
3 | CCOC(=O)C1=C(C)NC2=C(C(=O)CC(C)(C)C2)C1c1ccc(-c2ccccc2)cc1 (stereo not drawn) |  |  |  |  |  |  |  |  | 5.24 | 4.47 | inactive | 
4 | NC(=O)Nc1cc(-c2cccc(F)c2)sc1C(=O)N[C@H]1CCCNC1 | 18.7 µM (active) | -0.937 | 5.1 | 0.699 | 7.3 | 10.6 | 15.5 | 6.42 | 7.53 | 4.12 | inactive | 
5 | Clc1cccc(-n2nnnc2NCc2ccccc2Oc2ccccn2)c1Cl |  |  |  |  |  |  |  |  | 100 | 100 |  | 
6 | CN(C)CCCN=c1c2ccccc2n(C)c2[nH]c(=O)n(C)c(=O)c12 | 14.8 µM (active) | 5.55 | 15.1 | 3.8 | 5.98 | 10.8 | 9.14 | 3 | 2.75 | 4 | inactive | 
7 | CC(C)C[C@H](NC(=O)CNC(=O)c1cc(Cl)ccc1Cl)B(O)O | 18.7 µM (active) | -0.752 | -0.333 | -0.908 | 5.16 |  | 7.79 | 3.75 | 2.43 | 4.79 | inactive | 
8 | COc1cc2nccc(Oc3ccc(NC(=O)C4(C(=O)Nc5ccc(F)cc5)CC4)cc3)c2cc1OC |  | 3.02 | 14.8 |  | 3.93 | 10.7 | 7.46 | 2.54 | 5.49 | 5.29 | inactive | 4.76% (inactive)
9 | Cc1ccc(C(=O)Nc2ccc(CN3CCN(C)CC3)c(C(F)(F)F)c2)cc1C#Cc1cnc2cccnn12 | 18.7 µM (active) | -1.18 | 0.143 | -1.05 | 6.07 |  | 13 | 8.37 | 10.5 | 3.63 | inactive | 
10 | Cc1cnc(-c2cnc(NCCNc3ccc(C#N)cn3)nc2-c2ccc(Cl)cc2Cl)[nH]1 |  | 89 | 90.2 | 53.7 | 34.7 | 76.5 | 40.9 | 27.2 | 229 | 38.3 | inactive | 11.2% (inactive)
11 | CNC(=O)c1cc(Oc2ccc(NC(=O)Nc3cc(C(C)(C)C)nn3-c3ccc4ncccc4c3)c(F)c2)ccn1 |  | 26.7 | 73.3 | 24.1 | 5.7 | 15.5 | 10.2 | 9.48 | 5.59 | 7 | inactive | -28.6% (inactive)
12 | CS(=O)(=O)N1CCN(Cc2cc3nc(-c4cccc5[nH]ncc45)nc(N4CCOCC4)c3s2)CC1 |  |  |  |  |  |  |  |  | 27.2 | 27.7 | inactive | 
13 | CC(C)(C)c1cc(C(C)(C)C)c(NC(=O)c2c[nH]c3ccccc3c2=O)cc1O |  | 33.5 | 28.9 | 18.9 | 106 | 95.2 | 88.9 | 57.9 | 105 | 102 | inactive | 7.52% (inactive)
14 | C=CC(=O)N1CCC[C@@H](n2nc(-c3ccc(Oc4ccccc4)cc3)c3c(N)ncnc32)C1 |  |  |  |  |  |  |  |  | 43.2 | 6.59 | inactive | 
15 | N#Cc1c(O)c2c(-c3ccc(-c4ccccc4O)cc3)csc2[nH]c1=O |  | 93.3 | 96 | 87.6 | 70.3 | 94.8 | 47.7 | 71.1 | 185 | 108 | inactive | 42.7% (inactive)
16 | Cc1cnc(Nc2ccc(F)cc2Cl)nc1-c1c[nH]c(C(=O)N[C@H](CO)c2cccc(Cl)c2)c1 |  | 7.37 | 17.2 | 6.37 | 7.48 |  | 12.8 | 11.5 | 4.9 | 1.37 | inactive | -28.2% (inactive)
17 | CCCCN1CCC(CNC(=O)c2c3n(c4ccccc24)CCCO3)CC1 |  |  |  |  |  |  |  |  | 110 | 9.06 | inactive | 
18 | O=C(NCCS(=O)(=O)c1ccc(C(F)(F)F)cn1)c1ccc(Cl)cc1 |  | 98.8 | 98.7 | 99.7 | 127 | 103 | 82.3 | 84.8 | 146 | 123 | inactive | 12.1% (inactive)
19 | Cc1cc(Nc2cc(N3CCN(C)CC3)nc(Sc3ccc(NC(=O)C4CC4)cc3)n2)n[nH]1 | 23.5 µM (active) |  | 68.3 | 9.14 | 11.5 | 16 | 22.4 | 2.93 | 36.4 | 12.3 | inactive | 
20 | CC[C@H](CO)Nc1nc(NCc2ccccc2)c2ncn(C(C)C)c2n1 |  |  |  | 19.5 |  |  |  |  | 11.9 | 29.5 | inactive | -4.23% (inactive)
21 | CN[C@H]1CCc2cc(OC)c(OC)c(OC)c2-c2ccc(OC)c(=O)cc21 |  |  |  |  |  | 90.5 | 47.1 | 90.6 | 24.2 | 11.6 | inactive | -7.45% (inactive)
22 | CN1CC[C@@H](c2c(O)cc(O)c3c(=O)cc(-c4ccccc4Cl)oc23)[C@@H](O)C1 |  | 3.4 | 4.17 | 4.58 | 8.91 | 13.5 | 9.93 | 11.3 | 7.16 | 5.59 | inactive | 
